About 4,200 (4.2%) of roughly 100,000 compounds were called active. This is one part of a sample in which actives are shown more often than they occur.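 Rule for the calls: active = single-dose well whose peak fluorescence ratio is a statistical outlier from its plate by either plate-standardised score or position-corrected B-score; inactive = the rest.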
The compounds below were run against Voltage-dependent T-type calcium channel subunit alpha-1H (Homo sapiens) (UniProt O95180) (assay: Cav3.2 calcium influx blockers – cell-based, Fluo-4 calcium fluorescence, FDSS, MLSMR library, primary screen (AID 449739)). Settings: Cav3.2-expressing cells, at 10 µM, stronger effect = lower value.
Voltage-dependent T-type calcium channel subunit alpha-1H (Homo sapiens), sequence (O95180 whole entry, looked up): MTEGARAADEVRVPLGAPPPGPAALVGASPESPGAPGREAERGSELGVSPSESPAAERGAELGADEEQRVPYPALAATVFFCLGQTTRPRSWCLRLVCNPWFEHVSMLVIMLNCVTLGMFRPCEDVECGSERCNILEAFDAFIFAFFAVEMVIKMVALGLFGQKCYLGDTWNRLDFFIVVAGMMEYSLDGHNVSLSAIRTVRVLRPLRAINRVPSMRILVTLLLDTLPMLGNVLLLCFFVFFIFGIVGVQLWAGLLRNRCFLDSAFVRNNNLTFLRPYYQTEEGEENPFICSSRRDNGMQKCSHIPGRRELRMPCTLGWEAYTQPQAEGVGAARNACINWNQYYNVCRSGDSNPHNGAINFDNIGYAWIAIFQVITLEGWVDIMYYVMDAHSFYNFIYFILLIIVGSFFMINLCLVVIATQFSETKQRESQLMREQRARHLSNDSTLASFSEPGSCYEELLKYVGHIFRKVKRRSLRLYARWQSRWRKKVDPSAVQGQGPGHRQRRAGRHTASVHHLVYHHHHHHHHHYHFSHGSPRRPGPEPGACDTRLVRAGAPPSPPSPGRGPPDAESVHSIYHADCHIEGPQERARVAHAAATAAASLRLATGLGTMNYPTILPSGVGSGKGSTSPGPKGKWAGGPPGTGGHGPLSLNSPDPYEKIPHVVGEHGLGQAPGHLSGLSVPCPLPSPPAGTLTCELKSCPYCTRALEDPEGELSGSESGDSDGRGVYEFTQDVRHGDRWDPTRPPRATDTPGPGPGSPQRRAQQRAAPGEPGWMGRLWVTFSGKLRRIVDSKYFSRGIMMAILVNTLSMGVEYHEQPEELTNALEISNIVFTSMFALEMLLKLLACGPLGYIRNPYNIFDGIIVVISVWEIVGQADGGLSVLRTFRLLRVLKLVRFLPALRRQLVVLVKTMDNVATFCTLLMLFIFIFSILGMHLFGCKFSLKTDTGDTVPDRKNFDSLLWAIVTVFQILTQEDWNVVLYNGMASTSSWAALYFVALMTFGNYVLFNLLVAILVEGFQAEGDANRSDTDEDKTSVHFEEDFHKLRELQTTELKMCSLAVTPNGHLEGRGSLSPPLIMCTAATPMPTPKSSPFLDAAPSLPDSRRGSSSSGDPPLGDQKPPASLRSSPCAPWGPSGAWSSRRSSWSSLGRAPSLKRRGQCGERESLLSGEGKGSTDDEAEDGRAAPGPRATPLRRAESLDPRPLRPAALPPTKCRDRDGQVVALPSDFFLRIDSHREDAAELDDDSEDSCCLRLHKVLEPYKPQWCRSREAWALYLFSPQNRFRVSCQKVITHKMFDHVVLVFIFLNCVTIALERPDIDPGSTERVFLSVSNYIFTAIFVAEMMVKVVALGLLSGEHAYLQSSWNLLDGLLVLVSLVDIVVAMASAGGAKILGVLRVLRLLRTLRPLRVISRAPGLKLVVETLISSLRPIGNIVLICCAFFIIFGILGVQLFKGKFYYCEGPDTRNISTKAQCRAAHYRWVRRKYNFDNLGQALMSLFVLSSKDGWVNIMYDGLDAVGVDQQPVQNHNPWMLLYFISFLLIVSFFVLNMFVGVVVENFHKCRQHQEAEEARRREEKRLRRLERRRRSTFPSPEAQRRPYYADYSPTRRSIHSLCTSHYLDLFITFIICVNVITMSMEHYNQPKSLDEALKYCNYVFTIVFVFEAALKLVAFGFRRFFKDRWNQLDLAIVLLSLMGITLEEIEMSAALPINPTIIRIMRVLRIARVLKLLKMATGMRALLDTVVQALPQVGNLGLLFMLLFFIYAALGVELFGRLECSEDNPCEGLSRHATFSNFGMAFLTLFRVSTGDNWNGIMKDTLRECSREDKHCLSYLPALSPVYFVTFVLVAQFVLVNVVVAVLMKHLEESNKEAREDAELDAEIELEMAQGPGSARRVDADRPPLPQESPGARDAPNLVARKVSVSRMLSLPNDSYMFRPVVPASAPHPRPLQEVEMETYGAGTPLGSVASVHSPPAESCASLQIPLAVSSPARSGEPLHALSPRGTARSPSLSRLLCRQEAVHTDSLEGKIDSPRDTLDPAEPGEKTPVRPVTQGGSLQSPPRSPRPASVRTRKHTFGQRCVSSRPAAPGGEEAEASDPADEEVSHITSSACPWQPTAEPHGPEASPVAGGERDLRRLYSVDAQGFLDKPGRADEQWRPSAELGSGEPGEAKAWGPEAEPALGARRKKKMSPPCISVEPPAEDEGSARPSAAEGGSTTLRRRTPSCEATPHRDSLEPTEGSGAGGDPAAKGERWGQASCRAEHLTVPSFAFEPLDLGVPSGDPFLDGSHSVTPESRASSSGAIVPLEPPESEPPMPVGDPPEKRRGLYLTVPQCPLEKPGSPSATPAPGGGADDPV

Structure (SMILES) | B-score
C[N+]1(C)CCOC(O)(c2ccc(-c3ccc(C4(O)C[N+](C)(C)CCO4)cc3)cc2)C1 (stereo not given) | 0.445 (inactive)
CCOC(=O)c1c(N)n(Cc2ccccc2)c2nc3ccccc3nc12 | -0.856 (inactive)
CCCC[N+]1(C)C2CC(OC(=O)C(CO)c3ccccc3)CC1C1OC12 (stereo not given) | -0.292 (inactive)
Cc1ccc(N(C)C(=O)Oc2cccc3ccc(C)nc23)cc1 | -6.07 (active)
O=C(COc1ccc2ccccc2c1)N1CCN(Cc2ccncc2)CC1 | 0.31 (inactive)
CC(C)(C)c1ccc(CN2C(=O)CN=C(c3ccccc3)c3ccccc32)cc1 | -5.08 (active)
CC(C)(C)[C@]1(O)C[C@@H]2OC(=O)C[C@@]23C(=O)O[C@@H]2OC(=O)[C@H](O)[C@]213 | 0.0998 (inactive)
CCCCCn1c(=O)c(C(=O)NCc2ccccn2)c(O)c2ccccc21 | -1.65 (inactive)
C=CC12CN(C)[C@@H]3C4CO[C@H](C[C@H]41)[C@]1(C(=O)Nc4ccccc41)[C@@H]32 (stereo not given in full) | -0.174 (inactive)
COc1ccc2c(c1O)-c1cccc3c1[C@@H](C2)N(C)CC3 | -2.61 (inactive)
NCC(O)c1ccc(O)cc1 (stereo not given) | 1.98 (inactive)
COC(=O)C1=C(c2cc3ccccc3s2)C[C@@H]2CC[C@H]1N2C(=O)NCc1cccc2ccccc12 | -4.11 (active)
COC(=O)C1=C(c2ccccc2)C[C@@H]2CC[C@H]1N2C(=O)N1CCCCC1 | 0.364 (inactive)
CN(C)C(=O)NC(O)C(Cl)(Cl)Cl (stereo not given) | -0.859 (inactive)
COc1c(O)ccc2c1-c1c3c(cc4c1C(C2)N(C)CC4)OCO3 (stereo not given) | 0.137 (inactive)
COC(=O)C1=C(c2cc3ccccc3s2)C[C@@H]2CC[C@H]1N2C(=O)NCCO | 0.584 (inactive)
COC(=O)C1=C(c2ccccc2)C[C@@H]2CC[C@H]1N2C(=O)NCc1ccco1 | 0.641 (inactive)
CC[C@H]1CC2CN3CCc4c([nH]c5ccccc45)C(C(=O)OC)(C2)C13 (stereo not given in full) | -1.28 (inactive)
CCCCCn1c(=O)c(C(=O)Nc2c(C)n(C)n(-c3ccccc3)c2=O)c(O)c2ccccc21 | -7.21 (active)
COc1ccc2c(c1)[C@]13CCCCC1C(C2)N(C)CC3 (stereo not given in full) | 1.06 (inactive)
CC1C2Cn3c(nc4ccccc43)C1N(C)O2 (stereo not given) | 0.301 (inactive)
CCCCCCN=C(CC)c1c(O)n(CCCC)c(=O)[nH]c1=O | -6.91 (active)
CNCC(O)c1cc(F)c(OCc2ccccc2)c(OCc2ccccc2)c1F (stereo not given) | -0.0158 (inactive)
C[C@@]1([C@@H](NP(=O)(c2ccccc2)c2ccccc2)c2ccccc2)C[C@H]1CCO | -0.319 (inactive)
COC(=O)C1=C(c2cc3ccccc3s2)C[C@@H]2CC[C@H]1N2C(=O)NC(C)C | 0.726 (inactive)
CCCCn1c(O)c(C(CC)=NCc2ccco2)c(=O)[nH]c1=O | -0.626 (inactive)
CCC(=NCCCO)c1c(O)n(-c2ccc(OC)cc2)c(=O)[nH]c1=O | -0.0478 (inactive)
CCOC(=O)c1c(N)n(CCN2CCOCC2)c2nc3ccccc3nc12 | 0.618 (inactive)
COC(=O)C1=C(c2cc3ccccc3o2)C[C@@H]2CC[C@H]1N2C(=O)NC1CCCCC1 | -0.929 (inactive)
COc1cc(Cn2c(N)c(C(=O)NCc3ccco3)c3nc4ccccc4nc32)cc(OC)c1OC | -1.47 (active)

Reference: PubChem BioAssay AID449739 (Vanderbilt High Throughput Screening Facility, 2010)
